Data on six molecules can be found in PubChem BioAssay (EPA / NIEHS).

Test [1] is described as follows: BSK_BF4T_SRB: Viability Assessment in the BioMAP Diversity Plus: BF4T Assay (AID 2284274). The following applies: primary human bronchial epithelial cells with fibroblasts. The method in brief: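 Cytotoxicity measured as total protein: cells fixed with 10% TCA, stained with 0.1% SRB, read at 560 nm. Bronchial epithelial/dermal fibroblast co-culture, 24 h after dosing, with positive-direction fitting relative to DMSO.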

Read-out in test [2]: urokinase Plasminogen Activator (uPA), PLAU (gene 5328)
The test is described as follows: BSK_BF4T_uPA: BioMAP Diversity Plus: BF4T Assay for urokinase Plasminogen Activator (uPA) Biomarker Activity (AID 2284275). Conditions: primary human bronchial epithelial cells with fibroblasts. Summed up: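 uPA levels measured by ELISA at 24 hours in BF4T cultures (bronchial epithelial cells plus dermal fibroblasts) and compared with DMSO; cytotoxicity tracked in parallel cultures by sulforhodamine B staining.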

Read-out in test [3]: Matrix Metallopeptidase 9 (MMP9), MMP9 (gene 4318)
The test is described as follows: BSK_BF4T_MMP9: BioMAP Diversity Plus: BF4T Assay for Matrix Metallopeptidase 9 (MMP9) Biomarker Activity (AID 2284276). Conditions: primary human bronchial epithelial cells with fibroblasts. The method in brief:
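MMP-9 levels were measured by ELISA after 24 h exposure of bronchial epithelial cell/dermal fibroblast co-cultures, with DMSO as baseline. Parallel cultures were stained with 0.1% SRB after TCA fixation, read at 560 nm, to flag overt cytotoxicity.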

Read-out in test [4]: Interleukin-8 (IL8), CXCL8 (gene 3576)
The test is described as follows: BSK_IMphg_IL8: BioMAP Diversity Plus: IMphg Assay for Interleukin-8 (IL8) Biomarker Activity (AID 2284277). Conditions: primary human endothelial cells with macrophages. The method in brief: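 IL-8 levels were measured by ELISA 24 h after dosing in primary human venular endothelial cell–macrophage cultures, referenced to DMSO; parallel SRB staining monitored overt cytotoxicity.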

Read-out in test [5]: Intercellular Adhesion Molecule 1 (ICAM1), ICAM1 (gene 3383)
Nature of the test: BSK_BE3C_ICAM1: BioMAP Diversity Plus: BE3C Assay for Intercellular Adhesion Molecule 1 (ICAM1) Biomarker Activity (AID 2284278).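 Further: cell-surface ICAM-1 protein level quantified by ELISA.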 The following applies: primary human bronchial epithelial cells. The method in brief:
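ICAM-1 quantified by ELISA and fitted against DMSO baseline, 24 h post-dosing in BE3C cultures of primary human lung bronchial epithelial cells. Cytotoxicity checked in parallel cultures by total protein SRB staining.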

Read-out in test [6]: Interferon-inducible T-cell alpha chemoattractant (ITAC), CXCL11 (gene 6373)
The test is described as follows: BSK_BE3C_ITAC: BioMAP Diversity Plus: BE3C Assay for Interferon-inducible T-cell alpha chemoattractant (ITAC) Biomarker Activity (AID 2284279). Conditions: primary human bronchial epithelial cells. Summed up: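 The assay measures I-TAC levels by ELISA in human primary bronchial epithelial cell cultures 24 hours after chemical treatment. Values reflect signal increase over the DMSO baseline.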

Read-out in test [7]: Interleukin-8 (IL8), CXCL8 (gene 3576)
The test is described as follows: BSK_BE3C_IL8: BioMAP Diversity Plus: BE3C Assay for Interleukin-8 (IL8) Biomarker Activity (AID 2284280). The following applies: primary human bronchial epithelial cells. Summed up:
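Dose human bronchial epithelial cells with chemical; incubate 24 h; quantify IL-8 by ELISA; fit response upward versus DMSO controls.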

Read-out in test [8]: Epidermal growth factor receptor (EGFR), EGFR (gene 1956)
The test is described as follows: BSK_BE3C_EGFR: BioMAP Diversity Plus: BE3C Assay for Epidermal growth factor receptor (EGFR) Biomarker Activity (AID 2284281). Conditions: primary human bronchial epithelial cells. The method in brief: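 ELISA read-out of EGFR levels on human bronchial epithelial primary cells collected 24 h post-dosing. DMSO served as negative control and baseline for gain-of-signal fitting.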

Read-out in test [9]: KRT18 (gene 3875)
The test is described as follows: BSK_BE3C_Keratin818: BioMAP Diversity Plus: BE3C Assay for Keratin 818 Biomarker Activity (AID 2284282). Conditions: primary human bronchial epithelial cells. Summed up:
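ELISA readout of Keratin 8/18 in human primary bronchial epithelial cultures after 24 h chemical exposure, DMSO baseline. Parallel SRB staining (0.1%, TCA-fixed, 560 nm) served as cytotoxicity check.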

Read-out in test [10]: Matrix Metallopeptidase 9 (MMP9), MMP9 (gene 4318)
The test is described as follows: BSK_BE3C_MMP9: BioMAP Diversity Plus: BE3C Assay for Matrix Metallopeptidase 9 (MMP9) Biomarker Activity (AID 2284283). Conditions: primary human bronchial epithelial cells. Summed up: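 Human primary bronchial epithelial cells exposed 24 h to compound. MMP9 quantified by ELISA. SRB total-protein staining of parallel cultures assesses cytotoxicity. Positive-direction fit relative to DMSO.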

Read-out in test [11]: Plasminogen activator inhibitor-1 (PAI1), SERPINE1 (gene 5054)
The test is described as follows: BSK_CASM3C_PAI1: BioMAP Diversity Plus: CASM3C Assay for Plasminogen activator inhibitor-1 (PAI1) Biomarker Activity (AID 2284284). Conditions: primary human coronary artery smooth muscle cells.

Read-out in test [12]: Monocyte Chemoattractant Protein-1 (MCP1), CCL2 (gene 6347)
The test is described as follows: BSK_hDFCGF_MCP1: BioMAP Diversity Plus: hDFCGF Assay for Monocyte Chemoattractant Protein-1 (MCP1) Biomarker Activity (AID 2284285). The following applies: primary human foreskin fibroblasts. Summed up: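 MCP-1 ELISA readout was taken 24 hours after dosing primary human dermal fibroblasts in the hDFCGF system, with DMSO as baseline. Parallel sulforhodamine B staining of total protein tracked overt cytotoxicity.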

Read-out in test [13]: Vascular cell adhesion molecule 1 (VCAM1), VCAM1 (gene 7412)
Nature of the test: BSK_IMphg_VCAM1: BioMAP Diversity Plus: IMphg Assay for Vascular cell adhesion molecule 1 (VCAM1) Biomarker Activity (AID 2284286). Conditions: primary human endothelial cells with macrophages. Summed up:
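ELISA read-out of VCAM-1 on venular endothelial cell/macrophage co-cultures at 24 h post-treatment, with DMSO as baseline and positive-direction fitting. Parallel sulforhodamine B total-protein staining (560 nm) served as the overt cytotoxicity measure.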

Read-out in test [14]: Intercellular Adhesion Molecule 1 (ICAM1), ICAM1 (gene 3383)
Nature of the test: BSK_hDFCGF_ICAM1: BioMAP Diversity Plus: hDFCGF Assay for Intercellular Adhesion Molecule 1 (ICAM1) Biomarker Activity (AID 2284287). Conditions: primary human foreskin fibroblasts. Summed up:
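ICAM-1 ELISA readout 24 h after dosing, DMSO as baseline, in human dermal foreskin fibroblast cultures. Cytotoxicity checked in parallel wells by SRB staining (0.1% SRB, 10% TCA fixation, 560 nm).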

Read-out in test [15]: CD40, CD40 (gene 958)
Nature of the test: BSK_IMphg_CD40: BioMAP Diversity Plus: IMphg Assay for CD40 Biomarker Activity (AID 2284288). Conditions: primary human endothelial cells with macrophages. The method in brief: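 ELISA read-out of cell-surface CD40 at 24 h in human venular endothelial cell/macrophage co-cultures. Activity fitted in the positive direction against DMSO; parallel SRB staining (560 nm) gauges overt cytotoxicity.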

Read-out in test [16]: TIMP metallopeptidase inhibitor 2 (TIMP2), TIMP2 (gene 7077)
The test is described as follows: BSK_hDFCGF_TIMP2: BioMAP Diversity Plus: hDFCGF Assay for TIMP metallopeptidase inhibitor 2 (TIMP2) Biomarker Activity (AID 2284289). Conditions: primary human foreskin fibroblasts. Summed up:
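Primary human foreskin fibroblasts in the hDFCGF system, dosed for 24 h; TIMP-2 level measured by ELISA, fitted in the positive direction against DMSO; cytotoxicity checked in parallel by sulforhodamine B total protein staining.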

Read-out in test [17]: Interleukin-1 alpha (IL1a), IL1A (gene 3552)
The test is described as follows: BSK_IMphg_IL1a: BioMAP Diversity Plus: IMphg Assay for Interleukin-1 alpha (IL1a) Biomarker Activity (AID 2284290). Conditions: primary human endothelial cells with macrophages. Summed up:
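IL-1α is quantified by ELISA at 24 h in the endothelial/macrophage IMphg co-culture, with gain of signal fitted relative to DMSO. Parallel SRB total-protein staining flags overt toxicity.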

Read-out in test [18]: Plasminogen Activator Inhibitor-1 (PAI1), SERPINE1 (gene 5054)
Nature of the test: BSK_BF4T_PAI1: BioMAP Diversity Plus: BF4T Assay for Plasminogen Activator Inhibitor-1 (PAI1) Biomarker Activity (AID 2284273). The following applies: primary human bronchial epithelial cells with fibroblasts. Summed up: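 PAI-1 levels quantified by ELISA 24 h post-dosing in bronchial epithelial cell plus dermal fibroblast cultures. Signal gain referenced to DMSO baseline. Sulforhodamine B total-protein staining of parallel wells checked cytotoxicity.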

Read-out in test [19]: E-selectin (Homo sapiens) (UniProt P16581)
The test is described as follows: BSK_IMphg_ESelectin: BioMAP Diversity Plus: IMphg Assay for Eselectin Biomarker Activity (AID 2284291). The following applies: primary human endothelial cells with macrophages. Summed up: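 Analysed against DMSO baseline in the positive fitting direction, this endpoint is an ELISA read of E-selectin. It comes from human venular endothelial cells co-cultured with macrophages, sampled 24 h post-dose.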

Each structure is given as a SMILES string. “And” between values parts separate entries of the source, which are not always exact repeats. Identical values can stand only once. A structure can be active in one record and inactive in another. The source made the active and inactive calls. How the source made its calls: active means hit-call score of the fitted dose curve at least 0.9, where 1 is the maximum; inactive means score below 0.9.

The AC50 is the concentration at which the activity in the assay is half-maximal.

Sequence of E-selectin (Homo sapiens) (P16581 whole entry, looked up): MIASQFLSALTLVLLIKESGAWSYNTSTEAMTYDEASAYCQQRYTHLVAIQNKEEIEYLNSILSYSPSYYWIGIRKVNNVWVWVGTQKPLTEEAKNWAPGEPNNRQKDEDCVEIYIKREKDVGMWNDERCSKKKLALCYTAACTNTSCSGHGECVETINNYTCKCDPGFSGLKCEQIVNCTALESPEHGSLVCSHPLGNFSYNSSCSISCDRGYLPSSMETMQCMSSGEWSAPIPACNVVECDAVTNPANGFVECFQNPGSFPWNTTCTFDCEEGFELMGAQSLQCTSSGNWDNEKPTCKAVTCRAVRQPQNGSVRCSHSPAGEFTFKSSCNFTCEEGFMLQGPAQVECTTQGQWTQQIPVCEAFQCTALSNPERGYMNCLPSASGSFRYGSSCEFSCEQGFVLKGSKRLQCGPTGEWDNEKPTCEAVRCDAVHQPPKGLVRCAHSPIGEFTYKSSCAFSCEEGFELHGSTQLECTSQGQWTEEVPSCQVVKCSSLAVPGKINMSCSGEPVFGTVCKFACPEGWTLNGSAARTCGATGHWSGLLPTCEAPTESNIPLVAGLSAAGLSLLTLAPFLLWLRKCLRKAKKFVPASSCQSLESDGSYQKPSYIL

Regarding `O=C(O)C(F)(F)C(F)(F)C(F)(F)C(F)(F)C(F)(F)C(F)(F)C(F)F`, the result in [1], in test [2], in test [3], in test [5], in test [6] and in test [7] was inactive. The outcome in [8], in [9], in test [10], in [11], in test [12] and in [13] was inactive. For the same molecule, the result in test [14], in test [15], in test [16] and in test [17] was inactive. In addition, the half-maximal activity concentration (AC50) was 30 µM (active) and 21.7 µM (active) and 32.1 µM (active) in [4]; 957 nM (active) in test [16].
Turning to `FC(F)(F)C(F)(F)C(F)(F)C(F)(F)C(F)(F)C(F)(F)C(F)(F)CCI`, the result in test [1], in [2], in test [3], in test [4], in [5] and in test [6] was inactive. The result in test [7], in test [8], in [9], in test [10], in test [11] and in [12] was inactive. Moreover, the result in test [13], in [14], in test [15], in test [16] and in test [17] was inactive. Further, the AC50 in test [7] is 662 nM (active).
As for `OCC(F)(F)C(F)(F)C(F)(F)CO`, the result in [1], in [2], in test [3], in [4], in test [5] and in [6] was inactive. Besides, the result in test [7], in [8], in [9], in [10], in test [11] and in [12] was inactive. Moreover, the result in [13], in [14], in test [15], in test [16] and in test [17] was inactive.
With `CCOC(=O)CC(=O)C(F)(F)C(F)(F)F`, the result in test [18], in test [1], in test [2], in [3], in [5] and in test [6] was inactive. The outcome in [7], in test [8], in test [9], in [10], in test [11] and in [12] was inactive. Further, the result in test [13], in test [14], in test [15], in test [16], in test [17] and in [19] was inactive.
For the molecule `O=S(=O)(O)CCC(F)(F)C(F)(F)C(F)(F)C(F)(F)F`, the outcome in test [1], in [2], in test [3], in [4], in [5] and in [6] was inactive. Moreover, the outcome in [7], in test [8], in test [9], in [10], in test [11] and in [12] was inactive. Besides, the outcome in [13], in test [14], in test [15], in [16] and in test [17] was inactive.
As to `O=C(O)C(F)(F)OC(F)(F)C(F)(F)OC(F)(F)C(F)(F)OC(F)(F)F`, the result in [1], in [2], in test [3], in test [5], in test [6] and in [7] was inactive. For the same molecule, the outcome in [8], in [9], in [10], in test [11], in test [12] and in test [13] was inactive. Besides, the outcome in test [14], in [15], in test [16] and in test [17] was inactive. Moreover, the AC50 in [10] was 1470 nM (active).
